Targets with a hit are over-represented here; the source holds about 8,800 in all. About 0.5% of all pairs of compound and target were hits.
Columns and labels:
Assay in all cases: log2 fold change, soluble protein after heating vs DMSO (PISA); higher = thermal stabilisation; K562 lysate, 10 uM; active = over 0.2 and 3.5 SD of the protein, either way, in both replicates (recomputed)
[1] = compound: NCC(=O)Nc1ccc(-n2nc(C(F)(F)F)cc2-c2ccc3c(ccc4ccccc43)c2)cc1
Summary of the method: (§1)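 K562 pellets were dounce-homogenised in PBS pH 7.4 with 1 mM MgCl2, and the crude extract at 1 mg/mL protein was treated with 10 μM compound for 30 min. Aliquots were heated for 3 min across 48°C-58°C, pooled, and brought to 0.5% NP-40 at 4°C; soluble protein was the supernatant after 21,000xg for 90 min. Soluble protein was quantified by TMTpro 16plex LC-MS/MS with channel sums equalised, and reported as log2 fold change in thermal stability against DMSO controls, with values from duplicates.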

[2] = compound: O=C(CCCCCCC(=O)Nc1ccccc1)NO [vorinostat]
Summary of the method: as §1

[3] = compound: O=C(O)c1ccc2c(c1)nc(Nc1cccc(Cl)c1)c1ccncc12 [silmitasertib]
Summary of the method: as §1

[4] = compound: O=C1NC(=O)C(c2cnc3ccccn23)=C1c1cn2c3c(cc(F)cc13)CN(C(=O)N1CCCCC1)CC2
Summary of the method: as §1

[5] = compound: c1cn2cc(-c3ccc4cn[nH]c4c3)nc(Nc3ccc(N4CCOCC4)cc3)c2n1 [entospletinib]
Summary of the method: as §1

Measured: log2 fold change

DBF4 (UniProt Q9UBU7)
UniProt Q9UBU7, sequence (Q9UBU7 whole entry, looked up): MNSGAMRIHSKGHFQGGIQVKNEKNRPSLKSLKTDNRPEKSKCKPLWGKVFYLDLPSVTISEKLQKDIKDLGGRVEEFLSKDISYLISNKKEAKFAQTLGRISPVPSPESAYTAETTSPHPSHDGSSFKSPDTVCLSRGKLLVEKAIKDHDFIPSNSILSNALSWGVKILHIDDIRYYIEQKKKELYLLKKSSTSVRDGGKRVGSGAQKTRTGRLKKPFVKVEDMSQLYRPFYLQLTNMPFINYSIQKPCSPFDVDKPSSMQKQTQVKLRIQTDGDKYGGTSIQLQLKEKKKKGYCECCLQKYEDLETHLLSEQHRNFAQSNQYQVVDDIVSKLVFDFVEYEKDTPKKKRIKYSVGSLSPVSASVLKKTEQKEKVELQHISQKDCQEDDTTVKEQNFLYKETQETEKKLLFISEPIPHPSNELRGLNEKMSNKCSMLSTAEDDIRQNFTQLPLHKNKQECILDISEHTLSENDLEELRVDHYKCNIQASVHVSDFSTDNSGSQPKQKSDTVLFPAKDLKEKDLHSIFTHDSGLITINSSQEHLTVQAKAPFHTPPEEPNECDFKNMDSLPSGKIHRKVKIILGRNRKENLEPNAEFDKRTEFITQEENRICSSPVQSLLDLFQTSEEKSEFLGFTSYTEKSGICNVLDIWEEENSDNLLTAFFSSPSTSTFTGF
inactive: [1] 0.059 | [2] -0.226 | [3] -0.138 | [4] 0.028 | [5] 0.002

DPM1 (UniProt O60762)
UniProt O60762, sequence (O60762 whole entry, looked up): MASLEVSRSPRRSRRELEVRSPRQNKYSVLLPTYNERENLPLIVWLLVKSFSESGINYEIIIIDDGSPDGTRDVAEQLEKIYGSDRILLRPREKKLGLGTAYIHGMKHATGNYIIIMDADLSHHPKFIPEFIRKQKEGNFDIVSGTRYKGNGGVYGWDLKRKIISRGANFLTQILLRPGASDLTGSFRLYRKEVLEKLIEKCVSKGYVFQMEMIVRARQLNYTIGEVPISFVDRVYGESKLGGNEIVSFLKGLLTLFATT
inactive: [1] 0.05 | [2] -0.01 | [3] -0.016 | [4] -0.011 | [5] 0.02

DIAPH1 (UniProt H9KV28)
inactive: [1] -0.002 | [2] 0.087 | [3] 0.084 | [4] -0.083 | [5] -0.113

DPH5 isoform 5 (UniProt Q9H2P9)
UniProt Q9H2P9, sequence (Q9H2P9 whole entry, looked up): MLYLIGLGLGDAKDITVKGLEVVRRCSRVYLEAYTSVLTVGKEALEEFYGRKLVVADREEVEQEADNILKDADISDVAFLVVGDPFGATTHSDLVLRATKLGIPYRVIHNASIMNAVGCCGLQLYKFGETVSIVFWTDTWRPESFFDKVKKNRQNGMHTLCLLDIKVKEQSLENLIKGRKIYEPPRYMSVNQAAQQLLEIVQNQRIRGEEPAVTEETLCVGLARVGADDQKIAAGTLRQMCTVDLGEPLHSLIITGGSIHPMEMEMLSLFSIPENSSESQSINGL
inactive: [1] -0.046 | [2] -0.06 | [3] -0.015 | [4] 0.077 | [5] -0.011

DMXL1 (UniProt Q9Y485)
active: [2] -0.237
inactive: [1] 0.022 | [3] 0.044 | [4] -0.013 | [5] 0.022

DIAPH3 (UniProt Q9NSV4)
inactive: [1] -0.047 | [3] 0.067 | [4] -0.006 | [5] -0.017
active: [2] -0.584

CLPTM1L (UniProt Q96KA5)
inactive: [1] -0.045 | [2] 0.136 | [3] 0.012 | [4] 0.012 | [5] -0.039

CHEK2 (UniProt O96017)
UniProt O96017, sequence (O96017 whole entry, looked up): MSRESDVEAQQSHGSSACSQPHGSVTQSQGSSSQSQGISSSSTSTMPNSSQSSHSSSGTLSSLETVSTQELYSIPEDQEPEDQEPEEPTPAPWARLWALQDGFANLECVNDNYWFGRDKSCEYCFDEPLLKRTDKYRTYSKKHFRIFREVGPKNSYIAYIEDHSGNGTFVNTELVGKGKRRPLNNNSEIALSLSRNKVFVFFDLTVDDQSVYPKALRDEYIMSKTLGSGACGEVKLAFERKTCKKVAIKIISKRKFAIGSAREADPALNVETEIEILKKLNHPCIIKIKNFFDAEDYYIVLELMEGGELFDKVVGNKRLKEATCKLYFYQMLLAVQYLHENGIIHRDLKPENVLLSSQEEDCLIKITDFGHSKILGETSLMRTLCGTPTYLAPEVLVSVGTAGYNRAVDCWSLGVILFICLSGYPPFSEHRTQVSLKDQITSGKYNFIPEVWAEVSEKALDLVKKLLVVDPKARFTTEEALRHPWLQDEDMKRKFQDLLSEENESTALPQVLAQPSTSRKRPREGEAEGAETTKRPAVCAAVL
inactive: [1] -0.021 | [2] -0.128 | [3] 0.04 | [4] -0.006 | [5] -0.033

CSDE1 isoform 4 (UniProt O75534)
inactive: [1] -0.004 | [3] 0.015 | [4] -0.009 | [5] 0.04
active: [2] -0.33

DDAH1 (UniProt O94760)
inactive: [1] -0.076 | [2] 0.07 | [3] -0.035 | [4] 0.017 | [5] -0.014

CLCN3 isoform 2 (UniProt P51790)
inactive: [1] -0.059 | [3] 0.033 | [4] -0.024 | [5] 0.046
active: [2] -0.286

CKAP5 (UniProt Q14008)
inactive: [1] -0.013 | [3] 0.011 | [4] 0.002 | [5] 0.005
active: [2] -0.269

CUEDC2 (UniProt Q9H467)
inactive: [1] -0.01 | [2] 0.151 | [3] -0.012 | [4] 0.003 | [5] 0.066

CLUH (UniProt O75153)
UniProt O75153, sequence (O75153 whole entry, looked up): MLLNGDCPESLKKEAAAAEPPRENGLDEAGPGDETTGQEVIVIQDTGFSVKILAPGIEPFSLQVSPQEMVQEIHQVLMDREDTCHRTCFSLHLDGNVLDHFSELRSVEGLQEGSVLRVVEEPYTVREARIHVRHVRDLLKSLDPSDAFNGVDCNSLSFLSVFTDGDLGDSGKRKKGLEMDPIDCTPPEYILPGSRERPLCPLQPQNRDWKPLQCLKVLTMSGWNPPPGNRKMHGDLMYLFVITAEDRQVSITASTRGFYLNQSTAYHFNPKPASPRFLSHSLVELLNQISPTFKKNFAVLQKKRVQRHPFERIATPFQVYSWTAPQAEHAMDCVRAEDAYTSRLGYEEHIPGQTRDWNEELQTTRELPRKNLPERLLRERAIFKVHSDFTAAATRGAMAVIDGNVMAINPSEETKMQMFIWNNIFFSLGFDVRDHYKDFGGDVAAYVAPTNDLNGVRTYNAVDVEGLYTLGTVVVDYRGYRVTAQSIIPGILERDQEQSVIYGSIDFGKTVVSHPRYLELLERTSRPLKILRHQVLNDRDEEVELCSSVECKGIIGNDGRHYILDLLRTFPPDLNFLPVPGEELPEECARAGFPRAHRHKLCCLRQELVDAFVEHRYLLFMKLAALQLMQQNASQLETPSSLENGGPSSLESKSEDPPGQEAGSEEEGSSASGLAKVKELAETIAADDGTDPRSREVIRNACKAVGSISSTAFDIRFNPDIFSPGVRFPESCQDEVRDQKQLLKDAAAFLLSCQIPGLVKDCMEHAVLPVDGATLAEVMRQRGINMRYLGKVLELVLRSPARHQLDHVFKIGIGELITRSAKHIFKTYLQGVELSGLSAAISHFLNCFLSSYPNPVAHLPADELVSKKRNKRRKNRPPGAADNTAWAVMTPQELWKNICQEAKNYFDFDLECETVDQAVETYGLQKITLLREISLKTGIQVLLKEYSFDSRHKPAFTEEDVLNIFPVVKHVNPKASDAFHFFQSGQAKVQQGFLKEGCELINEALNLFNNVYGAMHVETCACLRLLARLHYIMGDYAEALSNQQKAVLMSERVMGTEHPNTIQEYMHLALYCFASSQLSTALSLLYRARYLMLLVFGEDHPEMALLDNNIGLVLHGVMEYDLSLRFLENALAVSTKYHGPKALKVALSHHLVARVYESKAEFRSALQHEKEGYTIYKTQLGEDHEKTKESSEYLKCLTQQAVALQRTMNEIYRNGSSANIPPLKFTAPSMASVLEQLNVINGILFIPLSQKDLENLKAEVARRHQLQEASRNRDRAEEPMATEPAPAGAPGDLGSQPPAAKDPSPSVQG
active: [2] 0.404
inactive: [1] -0.011 | [3] 0.071 | [4] 0.033 | [5] 0.01

CHMP4A (UniProt H0YIN6)
inactive: [4] 0.287

DONSON (UniProt Q9NYP3)
UniProt Q9NYP3, sequence (Q9NYP3 whole entry, looked up): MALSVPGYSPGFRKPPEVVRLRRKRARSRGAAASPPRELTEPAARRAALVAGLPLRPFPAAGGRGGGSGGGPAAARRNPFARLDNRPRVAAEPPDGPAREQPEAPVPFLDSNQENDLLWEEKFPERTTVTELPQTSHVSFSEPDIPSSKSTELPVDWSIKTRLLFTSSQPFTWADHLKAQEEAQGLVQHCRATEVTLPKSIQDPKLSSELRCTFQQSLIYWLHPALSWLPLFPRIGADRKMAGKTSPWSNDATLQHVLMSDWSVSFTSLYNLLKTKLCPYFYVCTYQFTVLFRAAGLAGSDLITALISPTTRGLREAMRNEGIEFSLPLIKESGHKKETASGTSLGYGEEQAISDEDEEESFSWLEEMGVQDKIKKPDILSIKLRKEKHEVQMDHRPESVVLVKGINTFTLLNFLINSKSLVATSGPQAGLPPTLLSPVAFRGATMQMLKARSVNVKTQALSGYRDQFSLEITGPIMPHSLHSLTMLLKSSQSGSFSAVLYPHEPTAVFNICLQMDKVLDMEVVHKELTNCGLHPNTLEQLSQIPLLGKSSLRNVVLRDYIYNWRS
active: [2] -0.401
inactive: [3] -0.123 | [4] 0.032

CXCL14 (UniProt O95715)
inactive: [1] 0.24 | [5] 0.033

DERA (UniProt Q9Y315)
UniProt Q9Y315, sequence (Q9Y315 whole entry, looked up): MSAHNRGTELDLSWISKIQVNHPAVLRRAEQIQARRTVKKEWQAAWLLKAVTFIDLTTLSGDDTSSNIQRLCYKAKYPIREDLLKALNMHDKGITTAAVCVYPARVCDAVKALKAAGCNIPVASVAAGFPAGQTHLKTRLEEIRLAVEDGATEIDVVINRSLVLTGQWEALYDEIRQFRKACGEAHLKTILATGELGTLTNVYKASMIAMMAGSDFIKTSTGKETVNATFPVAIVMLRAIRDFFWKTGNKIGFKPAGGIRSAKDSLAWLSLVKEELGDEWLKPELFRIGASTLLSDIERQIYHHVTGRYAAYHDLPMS
inactive: [1] -0.015 | [2] 0.063 | [3] -0.003 | [4] 0.018 | [5] 0

CSAD isoform 3 (UniProt Q9Y600)
UniProt Q9Y600, sequence (Q9Y600 whole entry, looked up): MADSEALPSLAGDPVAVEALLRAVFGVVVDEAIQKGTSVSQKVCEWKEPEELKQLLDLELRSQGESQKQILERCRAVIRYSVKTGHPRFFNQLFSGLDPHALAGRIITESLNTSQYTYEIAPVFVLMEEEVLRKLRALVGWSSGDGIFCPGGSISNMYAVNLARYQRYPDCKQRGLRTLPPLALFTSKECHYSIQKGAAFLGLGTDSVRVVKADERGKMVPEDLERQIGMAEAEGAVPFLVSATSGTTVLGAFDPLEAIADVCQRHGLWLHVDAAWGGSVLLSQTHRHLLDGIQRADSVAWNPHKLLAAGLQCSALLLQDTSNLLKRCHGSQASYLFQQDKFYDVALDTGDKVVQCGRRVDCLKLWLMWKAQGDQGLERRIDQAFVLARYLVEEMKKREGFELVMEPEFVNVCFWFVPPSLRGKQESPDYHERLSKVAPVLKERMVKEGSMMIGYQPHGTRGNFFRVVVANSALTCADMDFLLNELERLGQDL
inactive: [2] 0.031 | [3] 0.075 | [4] 0.039

DNAJC1 (UniProt Q96KC8)
UniProt Q96KC8, sequence (Q96KC8 whole entry, looked up): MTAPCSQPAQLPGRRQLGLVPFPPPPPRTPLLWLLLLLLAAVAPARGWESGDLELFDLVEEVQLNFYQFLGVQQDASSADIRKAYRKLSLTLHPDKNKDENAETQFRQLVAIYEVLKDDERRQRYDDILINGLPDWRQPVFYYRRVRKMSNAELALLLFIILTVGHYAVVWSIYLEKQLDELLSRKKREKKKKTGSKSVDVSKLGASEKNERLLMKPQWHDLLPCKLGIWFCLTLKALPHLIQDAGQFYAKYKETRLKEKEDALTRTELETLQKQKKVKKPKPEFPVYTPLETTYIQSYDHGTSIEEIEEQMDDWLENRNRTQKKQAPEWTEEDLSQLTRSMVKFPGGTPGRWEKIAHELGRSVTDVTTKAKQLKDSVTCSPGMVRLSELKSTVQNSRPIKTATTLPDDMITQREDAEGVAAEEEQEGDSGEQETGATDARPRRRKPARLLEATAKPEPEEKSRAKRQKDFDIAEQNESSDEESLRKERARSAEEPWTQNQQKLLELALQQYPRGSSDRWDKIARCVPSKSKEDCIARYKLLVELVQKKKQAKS
inactive: [1] 0.003 | [2] 0.017 | [3] 0.025 | [4] -0.007 | [5] -0.032

CLIP1, A0A3B3ITA2
inactive: [1] 0.136 | [4] 0.068

CNK3/IPCEF1 isoform 2 (UniProt G9CGD6)
inactive: [1] -0.02 | [2] -0.279 | [3] 0.06 | [5] 0.008

CLIP1 isoform 2 (UniProt P30622)
inactive: [2] 0.167 | [3] -0.035 | [4] 0.002 | [5] -0.151

DNM2 (UniProt P50570)
active: [2] -0.27
inactive: [1] 0.011 | [3] 0.061 | [4] -0.021 | [5] 0.014

CLASP2 (UniProt O75122)
inactive: [1] 0.052 | [4] 0.194 | [5] -0.073

DESI2 (UniProt Q9BSY9)
inactive: [1] 0.155 | [5] 0.116

CSDE1 isoform 3 (UniProt O75534)
inactive: [4] -0.1

CYP4V2 (UniProt Q6ZWL3)
inactive: [2] 0.055 | [3] -0.038 | [4] 0.034

From the supplement of paper PMC10849652
